Assay [1] addresses human Retinoid X Receptor beta (RXRb), RXRB (gene 6257) (UniProt P28702). Put plainly: ATG_RXRb_TRANS: Attagene TRANS-FACTORIAL HepG2 Assay for human Retinoid X Receptor beta (RXRb) (AID 2283013; active = hit-call score of the fitted dose curve at least 0.9, where 1 is the maximum). In short, it runs like this:
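Transfect HepG2 with GAL4-UAS multi-reporter constructs (chimeric NR-Gal4, TRANS format); dose compound 24 h; isolate RNA, RT-PCR, FAM primer extension, HpaI digest; quantify by capillary electrophoresis; positive direction vs DMSO.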

Read-out in assay [2]: E-selectin (Homo sapiens) (UniProt P16581)
Put plainly: BSK_3C_Eselectin: BioMAP Diversity Plus: 3C Assay for Eselectin Biomarker Activity (AID 2283015).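 Note: cell surface E-selectin protein quantified by ELISA 24 h after dosing.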 The conditions noted are these: primary human endothelial cells (HUVEC); actives raise or lower the signal. In short, it runs like this:
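Primary human umbilical vein endothelial cells (3C system), read 24 h after compound addition; E-selectin measured by ELISA. Bidirectional curve fitting against DMSO baseline; cytotoxicity by parallel SRB total-protein staining.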

Read-out in assay [3]: Interleukin-1 alpha (IL1a), IL1A (gene 3552)
Put plainly: BSK_BE3C_IL1a: BioMAP Diversity Plus: BE3C Assay for Interleukin-1 alpha (IL1a) Biomarker Activity (AID 2283016). The following applies: primary human bronchial epithelial cells; actives raise or lower the signal. In short, it runs like this:
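BE3C primary human bronchial epithelium; cpd 24 h; IL-1a by ELISA; bidirectional fit vs DMSO; parallel SRB (0.1% SRB, 10% TCA fix, 560 nm) for cytotoxicity.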

Read-out in assay [4]: Monocyte Chemoattractant Protein-1 (MCP1), CCL2 (gene 6347)
Description: BSK_3C_MCP1: BioMAP Diversity Plus: 3C Assay for Monocyte Chemoattractant Protein-1 (MCP1) Biomarker Activity (AID 2283017). The conditions noted are these: primary human endothelial cells (HUVEC); actives raise or lower the signal. In short, it runs like this:
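Human umbilical vein endothelial cells (3C system) exposed to chemicals for 24 h; MCP-1 quantified by ELISA against the DMSO baseline with bidirectional fitting, and parallel SRB staining used to assess cytotoxicity.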

Read-out in assay [5]: Monocyte Chemoattractant Protein-1 (MCP1), CCL2 (gene 6347)
Description: BSK_4H_MCP1: BioMAP Diversity Plus: 4H Assay for Monocyte Chemoattractant Protein-1 (MCP1) Biomarker Activity (AID 2283018). The following applies: primary human endothelial cells (HUVEC); actives raise or lower the signal. In short, it runs like this:
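ELISA read-out of MCP-1 from human vascular endothelial primary cells taken at 24 hours after compound exposure. Activity was fitted in both directions relative to DMSO, which served as negative control.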

Read-out in assay [6]: Human Leukocyte Antigen - DR isotype (HLADR), HLA-DRA (gene 3122)
Description: BSK_3C_HLADR: BioMAP Diversity Plus: 3C Assay for Human Leukocyte Antigen - DR isotype (HLADR) Biomarker Activity (AID 2283019). The conditions noted are these: primary human endothelial cells (HUVEC); actives raise or lower the signal. In short, it runs like this: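 HUVEC monoculture, HLA-DR measured by ELISA 24 h after chemical dosing. Fitted bidirectionally against DMSO baseline; parallel SRB staining assessed cytotoxicity, with 3C proliferation read by SRB at 48 h.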

Read-out in assay [7]: Interleukin-8 (IL8), CXCL8 (gene 3576)
Description: BSK_3C_IL8: BioMAP Diversity Plus: 3C Assay for Interleukin-8 (IL8) Biomarker Activity (AID 2283020). The conditions noted are these: primary human endothelial cells (HUVEC); actives raise or lower the signal. In short, it runs like this: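 ELISA read-out of IL-8 from human umbilical vein endothelium, measured 24 h after chemical dosing. Activity is expressed relative to DMSO negative control, with both increases and decreases fitted.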

Read-out in assay [8]: Monokine induced gamma interferon (MIG), CXCL9 (gene 4283)
Description: BSK_3C_MIG: BioMAP Diversity Plus: 3C Assay for Monokine induced gamma interferon (MIG) Biomarker Activity (AID 2283021). The following applies: primary human endothelial cells (HUVEC); actives raise or lower the signal. In short, it runs like this:
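Read-out is ELISA detection of MIG on human umbilical vein endothelial cells, taken 24 h after dosing. Gain or loss of signal was scored relative to DMSO controls using bidirectional curve fitting.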

The target in assay [9] is human Vitamin D Receptor (VDR), VDR (gene 7421) (UniProt P11473). Put plainly: ATG_VDR_TRANS: Attagene TRANS-FACTORIAL HepG2 Assay for human Vitamin D Receptor (VDR) (AID 2283022; active = hit-call score of the fitted dose curve at least 0.9, where 1 is the maximum). In short, it runs like this: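 HepG2 cells were transiently transfected with GAL4-UAS reporter units and a chimeric VDR-Gal4 construct, then dosed for 24 hours. Reporter mRNA was quantified by RT-PCR, fluorescent labeling, HpaI digestion and capillary electrophoresis; gain of signal analysed vs DMSO.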
human Vitamin D Receptor (VDR), VDR (gene 7421), sequence (P11473 whole entry, looked up, the tested form may be a part): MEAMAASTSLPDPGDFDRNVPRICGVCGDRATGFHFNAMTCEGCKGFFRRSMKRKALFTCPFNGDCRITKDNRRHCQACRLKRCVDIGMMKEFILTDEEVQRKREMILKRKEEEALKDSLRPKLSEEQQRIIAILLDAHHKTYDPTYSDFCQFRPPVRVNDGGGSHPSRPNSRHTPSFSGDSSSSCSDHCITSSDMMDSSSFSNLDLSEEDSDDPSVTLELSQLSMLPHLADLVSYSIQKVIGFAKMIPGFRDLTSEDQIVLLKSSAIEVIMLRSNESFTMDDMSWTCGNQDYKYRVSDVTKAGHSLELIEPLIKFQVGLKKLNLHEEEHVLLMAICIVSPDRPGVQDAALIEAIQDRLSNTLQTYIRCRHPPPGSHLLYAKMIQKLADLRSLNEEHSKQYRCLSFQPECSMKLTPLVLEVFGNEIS

A short description of assay [10]: BSK_3C_SRB: Viability Assessment in the BioMAP Diversity Plus: 3C Assay (AID 2283023).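 Note: fitted both ways against DMSO so a hit may be signal rise or drop.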 The conditions noted are these: primary human endothelial cells (HUVEC). In short, it runs like this:
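Human umbilical vein endothelial cells in the 3C system, treated 24 h. Total protein measured by 0.1% sulforhodamine B staining after 10% TCA fixation, read at 560 nm; bidirectional fit versus DMSO.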

Read-out in assay [11]: Matrix Metallopeptidase 1 (MMP1), MMP1 (gene 4312)
Put plainly: BSK_BE3C_MMP1: BioMAP Diversity Plus: BE3C Assay for Matrix Metallopeptidase 1 (MMP1) Biomarker Activity (AID 2283024). The following applies: primary human bronchial epithelial cells; actives raise or lower the signal. In short, it runs like this: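 Human bronchial epithelial cells (BE3C system) exposed to compound for 24 h; MMP1 then quantified by ELISA. Activity was fitted in both directions relative to DMSO.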

Assay [12] can be described thus: BSK_3C_Vis: BioMAP Diversity Plus: 3C Assay for Morphology Visualization (AID 2283025).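 Note: fitted both ways so gain or loss versus DMSO counts.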 The following applies: primary human endothelial cells (HUVEC). In short, it runs like this: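 Chemicals were added to primary human umbilical vein endothelium, cells were incubated 24 h, and morphology was then visualized by light microscopy. Gain or loss of signal was fitted bidirectionally relative to DMSO.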

Read-out in assay [13]: Pselectin, SELP (gene 6403)
Put plainly: BSK_4H_Pselectin: BioMAP Diversity Plus: 4H Assay for Pselectin Biomarker Activity (AID 2283026). The following applies: primary human endothelial cells (HUVEC); actives raise or lower the signal. In short, it runs like this: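 ELISA read-out of P-selectin on human umbilical vein endothelium after 24 h of dosing. Values derive from bidirectional fitting relative to DMSO. Parallel SRB protein staining flagged overt cytotoxicity.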

A short description of assay [14]: BSK_BE3C_SRB: Viability Assessment in the BioMAP Diversity Plus: BE3C Assay (AID 2283028). The conditions noted are these: primary human bronchial epithelial cells. In short, it runs like this:
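Human bronchial epithelial primary cells in confluent culture, 24 h after chemical dosing; total protein by 0.1% SRB staining after 10% TCA fixation, read at 560 nm. Bidirectional fitting versus DMSO baseline.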

Read-out in assay [15]: Thrombomodulin, THBD (gene 7056)
Description: BSK_3C_Thrombomodulin: BioMAP Diversity Plus: 3C Assay for Thrombomodulin Biomarker Activity (AID 2283029). The conditions noted are these: primary human endothelial cells (HUVEC); actives raise or lower the signal. In short, it runs like this:
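Read-out is ELISA of thrombomodulin on human umbilical vein endothelium 24 h after chemical dosing. Gain or loss of signal is scored relative to DMSO. Overt cytotoxicity is checked in parallel cultures by sulforhodamine B staining.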

Read-out in assay [16]: Urokinase-type plasminogen activator receptor (uPAR), PLAUR (gene 5329)
Description: BSK_4H_uPAR: BioMAP Diversity Plus: 4H Assay for Urokinase-type plasminogen activator receptor (uPAR) Biomarker Activity (AID 2283030). The conditions noted are these: primary human endothelial cells (HUVEC); actives raise or lower the signal. In short, it runs like this:
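Human umbilical vein endothelial cells in the 4H system, 24 h after chemical dosing. Cell-surface uPAR measured by ELISA, fitted in both directions versus DMSO; cytotoxicity checked by SRB total protein in parallel cultures.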

Read-out in assay [17]: Vascular endothelial growth factor receptor 2 (Homo sapiens) (UniProt P35968)
Description: BSK_4H_VEGFRII: BioMAP Diversity Plus: 4H Assay for Vascular endothelial growth factor receptor 2 (VEGFR2) Biomarker Activity (AID 2283031). The following applies: primary human endothelial cells (HUVEC); actives raise or lower the signal. In short, it runs like this:
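Primary human umbilical vein endothelial cells (4H system), 24 h exposure; cell-surface VEGFR2 measured by ELISA. Bidirectional fitting versus DMSO; cytotoxicity checked in parallel by SRB total-protein staining.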

Read-out in assay [18]: Human Leukocyte Antigen - DR isotype (HLADR), HLA-DRA (gene 3122)
Put plainly: BSK_BE3C_HLADR: BioMAP Diversity Plus: BE3C Assay for Human Leukocyte Antigen - DR isotype (HLADR) Biomarker Activity (AID 2283032). The following applies: primary human bronchial epithelial cells; actives raise or lower the signal. In short, it runs like this: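 ELISA read-out of HLA-DR on human lung bronchial epithelial primary cells, measured 24 h post-dosing. Both increases and decreases were scored relative to DMSO vehicle.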

Assay [19] addresses human Thyroid Receptor alpha (THRa1), THRA (gene 7067) (UniProt P10827). Description: ATG_THRa1_TRANS: Attagene TRANS-FACTORIAL HepG2 Assay for human Thyroid Receptor alpha (THRa1) (AID 2283014; active = hit-call score of the fitted dose curve at least 0.9, where 1 is the maximum). In short, it runs like this:
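HepG2 cells transiently transfected with chimeric NR-Gal4 and GAL4-UAS reporter units, dosed 24 h. Reporter mRNA quantified by RT-PCR, fluorescent labeling, HpaI digestion and capillary electrophoresis; gain-of-signal fit versus DMSO.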

Records with an inconclusive call do not appear. Some compounds were tested as several samples or in several runs, with calls that do not always agree. The source made the active and inactive calls. Rule for the calls, unless noted: active = hit-call score of the fitted dose curve at least 0.9, where 1 is the maximum; inactive = score below 0.9.

What is called AC50 is the midpoint of the concentration-response curve, whichever way the signal moves.

human Retinoid X Receptor beta (RXRb), RXRB (gene 6257), sequence (P28702 whole entry, looked up, the tested form may be a part): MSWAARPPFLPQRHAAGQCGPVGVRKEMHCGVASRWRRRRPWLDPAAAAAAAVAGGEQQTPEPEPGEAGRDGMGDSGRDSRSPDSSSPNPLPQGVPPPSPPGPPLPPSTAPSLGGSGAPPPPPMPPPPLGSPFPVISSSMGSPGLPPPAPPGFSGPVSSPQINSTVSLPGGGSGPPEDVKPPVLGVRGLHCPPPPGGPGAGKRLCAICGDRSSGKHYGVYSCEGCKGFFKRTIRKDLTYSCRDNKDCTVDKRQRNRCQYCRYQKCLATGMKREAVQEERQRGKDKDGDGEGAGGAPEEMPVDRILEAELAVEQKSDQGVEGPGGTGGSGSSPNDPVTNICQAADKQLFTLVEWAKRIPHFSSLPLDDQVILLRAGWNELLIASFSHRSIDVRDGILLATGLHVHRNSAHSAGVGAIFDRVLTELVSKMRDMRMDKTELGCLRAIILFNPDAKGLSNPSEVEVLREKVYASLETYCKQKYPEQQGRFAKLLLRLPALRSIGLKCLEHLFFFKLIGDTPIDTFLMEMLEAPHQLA
E-selectin (Homo sapiens), sequence (P16581 whole entry, looked up): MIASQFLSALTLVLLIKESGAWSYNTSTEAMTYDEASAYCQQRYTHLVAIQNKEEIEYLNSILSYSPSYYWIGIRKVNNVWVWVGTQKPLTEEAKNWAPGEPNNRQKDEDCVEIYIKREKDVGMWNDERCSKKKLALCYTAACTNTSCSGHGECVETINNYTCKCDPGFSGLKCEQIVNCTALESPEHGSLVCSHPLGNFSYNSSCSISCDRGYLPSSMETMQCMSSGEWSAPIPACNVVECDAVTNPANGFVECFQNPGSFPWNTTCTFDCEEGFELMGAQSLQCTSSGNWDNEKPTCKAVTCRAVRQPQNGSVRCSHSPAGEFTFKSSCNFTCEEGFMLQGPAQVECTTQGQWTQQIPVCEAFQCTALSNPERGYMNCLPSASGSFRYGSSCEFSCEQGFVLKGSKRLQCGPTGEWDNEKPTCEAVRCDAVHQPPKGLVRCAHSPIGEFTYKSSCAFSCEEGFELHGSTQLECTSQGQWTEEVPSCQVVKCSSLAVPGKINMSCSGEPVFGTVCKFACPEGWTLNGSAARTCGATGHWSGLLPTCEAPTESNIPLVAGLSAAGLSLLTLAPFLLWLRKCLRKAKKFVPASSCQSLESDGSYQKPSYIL
human Thyroid Receptor alpha (THRa1), THRA (gene 7067), sequence (P10827 whole entry, looked up, the tested form may be a part): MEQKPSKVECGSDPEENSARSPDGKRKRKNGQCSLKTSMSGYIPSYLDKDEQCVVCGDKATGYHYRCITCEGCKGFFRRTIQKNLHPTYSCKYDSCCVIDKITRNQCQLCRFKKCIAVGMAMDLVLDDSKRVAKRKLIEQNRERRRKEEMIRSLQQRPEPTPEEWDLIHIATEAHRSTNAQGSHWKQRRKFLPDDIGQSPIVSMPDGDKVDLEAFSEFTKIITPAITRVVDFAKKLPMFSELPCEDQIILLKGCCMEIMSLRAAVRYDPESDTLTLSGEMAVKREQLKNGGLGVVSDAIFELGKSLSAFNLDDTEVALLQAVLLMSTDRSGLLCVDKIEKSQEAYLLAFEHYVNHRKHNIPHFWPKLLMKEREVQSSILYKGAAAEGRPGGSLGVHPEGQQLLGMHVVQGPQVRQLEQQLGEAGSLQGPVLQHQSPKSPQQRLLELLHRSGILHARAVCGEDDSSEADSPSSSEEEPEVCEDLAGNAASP

`CC[N+](CC)(CC)Cc1ccccc1`: the compound was called inactive in assay [1], in [2], in assay [3], in assay [4], in assay [5] and in [6]. Besides, the result in assay [7], in assay [8], in assay [9], in assay [10], in assay [11] and in assay [12] was inactive. Also, the result in [13], in assay [14], in [15], in assay [16], in assay [17] and in [18] was inactive.
`CCO[Si](C)(C)OCC`: the compound was called inactive in assay [1] and in assay [9].
Consider `CC(C)(O)C(=O)c1ccccc1`, for which the result in [1] and in assay [9] was inactive.
Take `CCc1cccc(CC)c1N(COC)C(=O)CS(=O)(=O)O`: the compound was classed as inactive in [19].
As to `O=P(O)(O)CCC(F)(F)C(F)(F)C(F)(F)C(F)(F)C(F)(F)C(F)(F)F`, the outcome in [19], in assay [2], in assay [3], in assay [4], in assay [5] and in assay [6] was inactive. Further, the result in assay [7], in assay [8], in assay [10], in assay [11], in assay [13] and in [14] was inactive. Further, the result in [15], in assay [16], in assay [17] and in assay [18] was inactive. Moreover, the AC50 in [11] is 40 µM (active); in assay [15] it was 22.7 µM (active).
For the compound `Oc1cc2ccccc2cc1O`, the outcome in assay [19], in [2], in assay [3], in assay [4], in assay [5] and in assay [6] was inactive. Also, the result in [7], in [8], in assay [10], in assay [11], in [12] and in assay [13] was inactive. In addition, the outcome in assay [14], in [15], in assay [16], in assay [17] and in assay [18] was inactive.
Regarding `CCN(CC)CC`, the compound was called inactive in assay [19] and in [9].

The values above are taken from PubChem BioAssay (EPA / NIEHS).
